Measured values published in PubChem BioAssay AID540253 (National Center for Advancing Translational Sciences (NCATS), 2011).
In all, about 340,000 compounds went through this assay and about 240 (0.071%) were called active. Another 5% or so got no clear call; they are omitted. The full list was thinned out, with actives kept by preference. Values without a mark were called inactive. Calls follow the shape of the full dose curve.

The molecules below were run against Snurportin-1 (Homo sapiens) + GTP-binding nuclear protein Ran (Homo sapiens) + Importin subunit beta-1 (Homo sapiens) (UniProt O95149+P62826+Q14974) (assay: qHTS Assay for Inhibitors of RanGTP induced Rango (Ran-regulated importin-beta cargo) - Importin beta complex dissociation). Conditions: Biochemical FRET Rango-importin beta; series mostly up to 46.1 µM; activity change, negative = inhibition: at the top concentration.
Text: NIH Molecular Libraries Probe Production Centers Network [MLPCN] NIH Chemical Genomics Center [NCGC] MLPCN Grant: R03 MH090808-01A1 Assay Submitter (PI): Petr Kalab NCGC Assay Overview: The small GTPase Ran regulates transport of macromolecules between the nucleus and the cytoplasm (nuclear transport) and has important functions in mitotic spindle assembly, nuclear envelope (NE) formation and nuclear pore complex (NPC) assembly. RanGTP gradient is thought to promote spindle assembly by providing a spatial clue to microtubule nucleation and Aurora A activation. Because the localized release and binding of importin alpha cargos relays this spatial clue to SAFs, inhibitors of the Rango - importin beta complex can then be used in further understanding their role in cell cycle specifically in mitosis progression. […] Activation of Aurora A has been linked to different types of cancer and a number of Aurora kinase inhibitors are being developed as potential canter therapeutics; therefore, identified inhibitors of this complex could be developed into potential anti-mitotic probes for cancer treatment. Purified recombinant proteins Rango - importin beta and RanGTP-RCC1 stock premixes were provided by the assay submitter. The assay used a fluorescence resonance energy transfer (FRET) Rango biosensor that contains the IBB of human snurportin 1 flanked by yellow fluorescent protein (EYFP) at the amino terminus and cerulean CFP10 at the carboxy terminus. […] RanGTP binding to the complex (in the presence of RCC1) releases the Rango from the complex. The flexibility of the IBB in the freed Rango allows the donor - acceptor fluorophores to interact, resulting in a high FRET signal. Inhibitors will therefore be identified based on the ability to interfere with the FRET signal increase. DMSO treated and no RanGTP-RCC1 (buffer only) wells were used as negative and positive controls respectively. FRET readings were obtained at two time points. FRET reading prior to importin beta addition (pre-read) were used flag potential compound interference; FRET reading after importin beta addition (post-read) were used to identify inhibitors.
NCGC Assay Protocol Summary: Two and a half uL/well of Rango- importin beta premix solution (0.1 uM Rango, 0.25 uM importin beta, 1x PBS, 1mM DTT, 0.02% Tween-20, 0.1% BSA final concentrations) was dispensed into 1536-well assay plates (Greiner, solid black medium-binding plates) with Aurora Discovery BioRAPTR Flying Reagent Dispenser (FRD; Beckton-Dickenson). Compound solution (23 nL) was transferred to the assay plate using Kalypsys pin tool equipped with a 1536-pin tool and incubated at room temperature for 5 min followed by a FRET pre-read using the PerkinElmer Envision plate reader. Two and a half uL/well of RanGTP-RCC1 premix solution (0.6 uM Ran, 2mM GTP, 0.2 uM RCC1, 1x PBS, 1mM DTT, 0.02% Tween-20, 0.1% BSA final concentrations) were then added and incubated at room temperature giving a final reaction volume of 5uL. After 45min FRET post-read was obtained via the Envision plate reader using the same optics and settings as the pre-read (CFP/YFP optimized dual optical module D450/D505; excitation mirror CFP 430/24 nm; and emission filters CFP 486/10 nm and YFP 530/10 nm).
Also: nearly all actives have a fitted effect of over 45% in size.
For activity change, negative = inhibition in this document: % of control where 0% means no effect.
Potency is read from the fitted curve at half-maximal effect.

Row | SMILES | activity change, negative = inhibition | Potency
1 | CSCCC(NC(=O)COc1ccccc1)C(=O)N1CCN(c2cccc(C(F)(F)F)c2)CC1 (stereo not drawn) | 6.27% | –
2 | CCOC(=O)C1CCCN(C(=O)C2CCN(S(=O)(=O)c3ccc(Cl)c(C(F)(F)F)c3)CC2)C1 (stereo not drawn) | 8.65% | –
3 | C[n+]1cccc(C(=O)O)c1 | 10.9% | –
4 | Cc1cc(NC(=O)C(C)SCC(=O)Nc2cccc(S(=O)(=O)N3CCCCCC3)c2)no1 (stereo not drawn) | -9.26% | –
5 | O=C(/C=C/c1ccc([N+](=O)[O-])o1)NNC(=O)c1ccc(F)cc1 | – | 20.6 µM [inhibitor] (active)
6 | O=S1(=O)CCOC[C@H](Cc2ccccc2)N1Cc1ccccc1Br | -14.1% | –
7 | CC(=NNC(=S)N1CCCCCC1)c1ccccn1 | -12.1% | –
8 | CSc1ncnc2c1ncn2CC(=O)C1CCC2C3CCC4=CC(=O)CCC4(C)C3CCC12C (stereo not drawn) | -2% | –
9 | NC1=NOC(=O)C1C1CCCCC1 (stereo not drawn) | 41.4% | –
10 | CC1C(C)N(C(=O)CCl)c2ccccc2N1C(=O)CCl (stereo not drawn) | -12.9% | –
11 | CC(C)CN1CC(C)C(=O)N(c2ccccc2)C1=S (stereo not drawn) | 0.708% | –
12 | Cc1ccc(S(=O)(=O)N2CCN(C(=O)c3cc(S(=O)(=O)N4CCOCC4)ccc3F)CC2)cc1 | 6.87% | –
13 | COc1ccc(N)c(C)c1 | -6.1% | –
14 | CCCN(C(=O)COC(=O)CNS(=O)(=O)c1ccc(NC(C)=O)cc1)C1CCS(=O)(=O)C1 (stereo not drawn) | -7.66% | –
15 | O=C(CC(=O)c1cccnc1)c1ccccc1 | -9.8% | –
16 | CC(=O)c1cccc(-c2ccc(CN3C(CC(C)C)C(=O)N(Cc4cn(CC5CCCCC5)nn4)CCS3(=O)=O)cc2)c1 (stereo not drawn) | 5.63% | –
17 | CSCCC(NC(=O)COc1ccccc1)C(=O)OCc1ccc(Cl)cc1 (stereo not drawn) | 18.7% | –

Row | SMILES | activity change, negative = inhibition | Potency
18 | O=C(Cc1ccc([N+](=O)[O-])cc1)NCCc1ccc2c(c1)OCO2 | 12.1% | –
19 | CCOc1ccccc1NC(=S)C(=C([O-])c1ccc2c(c1)OCCO2)[n+]1ccc(CC)cc1 | 7.69% | –
20 | CC(NC(=O)c1ccccc1)C(=O)OCC(=O)Nc1cccc(S(=O)(=O)N2CCCC2)c1 (stereo not drawn) | 4.12% | –
21 | O=C(NCC1CCCCC1)NCC1CCCCC1 | -4.77% | –
22 | Cc1cccc(CC2(O)C(=O)Nc3ccccc32)n1 (stereo not drawn) | 16.1% | –
23 | O=C1/C(=C\c2ccc([N+](=O)[O-])cc2)CS(=O)(=O)C/C1=C/c1ccc([N+](=O)[O-])cc1 | -1.03% | –
24 | Cc1ccc(OCCNC(=O)c2cccc(S(=O)(=O)N3CCN(Cc4ccccc4)CC3)c2)cc1 | 1.12% | –
25 | O=C(CCCCCN1C(=O)c2cccc3cccc(c23)C1=O)NCc1ccco1 | 4.95% | –
26 | CN(CCc1ccccc1)C(=O)c1cccc(NC(=O)Cc2cccc(NC(=O)C3CCCN(C(=O)C4CCC4)C3)c2)c1 (stereo not drawn) | -5.32% | –
27 | O=C(NNC(=O)C1CCCC1)c1ccc(F)cc1 | -12.5% | –
28 | COc1ccc(C(=O)Nc2cccc(/C=C(/CCC(=O)O)c3nc4ccccc4s3)c2)cc1 | 11.4% | –
29 | Nc1ccc2c(c1)C(=Cc1cccnc1)c1ccccc1-2 | -0.303% | –
30 | C[C@@H]1NS(=O)(=O)c2cc(Cl)ccc2O[C@@H]1c1ccccc1 | 7.4% | –
31 | O=C(Nc1ccccc1)Oc1cccc2cccnc12 | 0.533% | –
32 | O=C(NCCc1ccccc1)c1c[nH]c2ccc(F)cc2c1=O | 5.88% | –
33 | O=C(Cc1ccc(NC(=O)C2CCCN(C(=O)CCc3ccccc3)C2)cc1)Nc1ccc(C(=O)N2CCOCC2)cc1 (stereo not drawn) | -14.9% | –
